Hits are enriched below; roughly 2.4% of the tested compounds scored in any of these assays.
M1 antag – human CHRM1 antagonism. P11229. CHO-K1 hM1, Fluo-8 calcium fluorescence, ACh EC80 antagonist. inhibition, % at 3 µM. actives 1.3% (n = 360,000). AID 588852;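 active = percent inhibition above its own plate's cutoff, namely the mean of that plate's compound wells plus 3 SD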;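 also: peak over basal fluorescence ratio during 140 s after agonist addition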
Target sequence (P11229 whole entry, looked up): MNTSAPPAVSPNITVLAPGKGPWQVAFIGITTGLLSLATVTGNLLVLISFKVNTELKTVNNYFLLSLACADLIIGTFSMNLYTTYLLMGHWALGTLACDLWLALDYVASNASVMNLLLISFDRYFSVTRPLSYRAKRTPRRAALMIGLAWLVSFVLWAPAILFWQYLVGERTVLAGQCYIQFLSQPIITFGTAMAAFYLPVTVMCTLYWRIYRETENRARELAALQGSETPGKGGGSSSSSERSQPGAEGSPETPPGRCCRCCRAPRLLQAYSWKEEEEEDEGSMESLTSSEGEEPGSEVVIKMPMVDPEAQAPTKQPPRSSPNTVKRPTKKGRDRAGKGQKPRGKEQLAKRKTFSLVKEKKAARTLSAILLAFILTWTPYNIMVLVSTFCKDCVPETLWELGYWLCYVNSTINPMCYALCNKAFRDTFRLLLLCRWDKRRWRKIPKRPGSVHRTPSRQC
CHO-K1 Ca antag – M1 antagonist counterscreen hit in parental CHO-K1 cells | actives 0.6% (n = 360,000) | inhibition, % at 3 µM | ATP-induced calcium, Fluo-8 fluorescence | AID 602250;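 active = inhibition above a per-plate cutoff, the plate's mean sample inhibition plus 3 SD, cut at about 24% in these data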
CHO-K1 Ca ag – counter-screen for M1 agonists: effect in parental CHO-K1 cells | activation, % at 3 µM | actives 0.48% (n = 360,000) | Fluo-8 calcium fluorescence; scaled to maximal ATP response, vehicle zero | AID 602248; in the data active = activation above about 15%;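 also: untransfected CHO-K1 host cells lacking M1 receptor as counterscreen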
CHRM1 agonist – activates human CHRM1 receptor | activation, % at 3 µM | actives 0.33% (n = 360,000) | P11229 | CHO-K1 hM1, Fluo-8 calcium fluorescence, agonist mode; 0% DMSO, 100% acetylcholine EC100 | AID 588814;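 active = activation above the run's mean compound activation plus 3 SD, cut at about 16% in these data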;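 also: peak over basal fluorescence ratio within a 140 s kinetic read after compound addition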
M1 PAM parental – nonselective activator or artifact in parental CHO-K1 calcium assay. activation, % at 3 µM. ATP EC20, Fluo-8 calcium fluorescence; 0% at ATP EC20, 100% at ATP max. actives 0.02% (n = 360,000);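 active = activation above the run cutoff, the mean activation of all test compounds plus 3 SD, cut at about 40% in these data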;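 also: peak over basal fluorescence ratio in a 140 s read after ATP addition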
M1 PAM – positive allosteric modulators of human M1 muscarinic receptor; P11229; CHO-K1 hM1, Fluo-8 calcium fluorescence, ACh EC20; 0% = ACh EC20, 100% = maximal ACh; activation, % at 3 µM; actives 0.088% (n = 360,000); AID 588819; in the data active = activation above about 19%, passing the limit was not always enough
Numbers stand for hits; - = inactive; . = no result shown.

SMILES	M1 antag	CHO-K1 Ca antag	CHO-K1 Ca ag	CHRM1 agonist	M1 PAM parental	M1 PAM
O=C(NNC(=S)NC(=O)c1ccc(Br)cc1)c1ccc([N+](=O)[O-])cc1	-	-	-	47	-	-
Cc1cccc(C)c1NC(=O)c1ccc(-c2cc(F)ccc2F)o1	-	-	-	-	-	-
NC(=NCc1ccc2c(c1)OCO2)NC(=O)c1ccccc1	24	-	-	-	-	-
Cc1ccc(C(=O)NCC(=O)N(C)CC(=O)Nc2c(Cl)cccc2Cl)s1	-	-	-	-	-	-
COc1ccc(C(=O)N2CCN(C(=O)C3CCCO3)CC2)cc1[N+](=O)[O-] (stereo not drawn)	-	-	-	-	-	-
COC(=O)c1nc2n(n1)C(c1ccc(OC)c(OC)c1)C(C(=O)OC1CCCCC1)=C(C)N2 (stereo not drawn)	-	28	-	-	-	-
COc1ccc(CNCc2ccco2)cc1OCc1ccccc1	-	-	-	-	-	-
COc1ccccc1CNC(=O)CN1C(=O)NC2(CCCc3ccccc32)C1=O (stereo not drawn)	-	-	-	-	-	-
CC(C)Oc1ccc(OCCCN2CCCCCC2)cc1	35.6	-	-	-	-	-
O=C(Cc1ccccc1F)c1ccc(O)cc1O	-	-	19.4	-	-	-
O=P(CCN1CCCCC1)(c1ccccc1)c1ccccc1	71	-	-	-	-	-
Cc1nnc(NC(=O)c2sc3nc(-c4cccs4)cc(C(F)(F)F)c3c2N)s1	39	-	20	52	-	-
CCOC(=O)c1ccc(NC(=O)Nc2ccc(F)cc2)cc1	21.0	48.6	-	-	-	-
O=C(c1ccccc1)c1cccc[n+]1[O-]	-	-	-	-	-	-
CC(O)(C#CCN1CCCCCC1)c1ccccc1 (stereo not drawn)	41.5	-	-	-	-	-
COc1c(O)cc2c(c1O)[C@@H]1OC(CO)C(O)C(O)[C@H]1OC2=O (stereo partly drawn)	-	-	-	-	-	-
CSc1nsc(SC)c1NC(=O)Nc1ccccn1	-	-	-	-	49	-
COc1cc(Nc2c3c(nc4ccccc24)CCCC3)cc(OC)c1OC	-	-	17	-	-	-
CCC1(C2C=COC=C2)NC(=O)NC1=O (stereo not drawn)	-	-	-	-	-	-
CCCCN1Cc2ccccc2Oc2cc(Br)ccc2S1(=O)=O	-	-	-	31	-	26
CCN1CCN(c2cc(C(C)(C)C)nc3c(-c4ccccc4)c(C)nn23)CC1	-	-	18	-	-	-
COc1ccc(/C=C(\NC(=O)c2ccco2)C(=O)N2CCCCC2)cc1	-	-	-	-	-	-
Cc1ccccc1OCc1nc2ccccc2c(=O)n1NC(=O)c1ccco1	-	-	-	18	-	-
CC[C@H](C)C(N)c1cn(C(CCCN=C(N)N)C(=O)N2CCNCC2)nn1 (stereo partly drawn)	-	-	-	-	-	-
COc1cccc(C2=Cc3ccc(F)cc3C(CC(C)=O)N2c2ccc(C#CC3(O)CCCCC3)cc2)c1 (stereo not drawn)	.	-	-	.	46	.
SMILES	M1 antag	CHO-K1 Ca antag	CHO-K1 Ca ag	CHRM1 agonist	M1 PAM parental	M1 PAM
CCCCN(C(=O)c1ccc(Cl)cc1)C1CC2CCC(C1)N2C (stereo not drawn)	28.3	-	-	-	-	-
CC(C)CNC(=O)C(=O)Nc1cc2c3c(c1)C(C)C(=O)N3CCC2 (stereo not drawn)	-	-	-	-	-	-
CC(=O)c1c(COC(=O)c2ccco2)nc2ccccc2[n+]1[O-]	-	-	-	-	-	-
CCOC(=O)[C@]12CCCC=C1N(Cc1ccc(Cl)cc1Cl)C(=O)[C@H](CC(=O)N1CCOCC1)C2	.	-	-	.	-	.
Cc1cc(C)c(OCC(=O)Nc2ccccc2N2CCCCC2)c(C)c1	-	-	-	-	-	-
CN(C)C(=O)COn1c(SCC(=O)N(C)C)nc2ccccc2c1=O	-	-	-	-	-	-
CC(C)(C)N(Cc1ccccc1)C(=O)COC(=O)C1=NN(c2ccccc2)C(=O)CC1	-	-	-	-	-	-
CC(C)c1ccc(C2c3[nH]c4ccccc4c3C[C@H]3C(=O)N(c4ccccc4C(=O)N4CCC[C@H]4C(=O)O)C(=O)N23)cc1 (stereo partly drawn)	-	25	-	-	-	-
O=C(CSc1cc(Cl)ccc1Cl)NCC(=O)Nc1ccc(F)c(F)c1F	-	-	15.1	-	-	-
C[C@]1(CO)CCC[C@@]2(C)C1CC[C@@H](CO)[C@@H]2CCc1ccoc1 (stereo partly drawn)	-	30	-	-	-	-
Cc1c(C(=O)OCC(C)(C)CN(C)C)oc2ccccc12	53.4	-	-	-	-	-
O=C(CN1C(=O)C(c2ccc(F)cc2)=NC12CCCC2)Nc1ccc(F)cc1	-	36.2	-	-	-	-
O=C(COC(=O)c1c2c(nc3ccccc13)CCCC2)Nc1ccc2c(c1)OCO2	32	-	-	-	-	-
COc1ccc(-c2cc(C(=O)N3CCN(c4ccccc4F)CC3)c3ccccc3n2)c(OC)c1	29	-	-	-	-	-
CCOc1ccccc1NC(=O)CN(c1ccc(C)cc1)S(=O)(=O)c1c(C)n[nH]c1C	20	-	-	-	-	-
Cc1ccc(C)n1-n1c(C)nc2sc3c(c2c1=O)CCCCC3	27.6	-	-	-	-	-
Cc1ccc(C(=O)N[C@H](C(=O)Nc2sccc2C(N)=O)C(C)C)cc1	-	-	-	-	-	-
Oc1ccc2ccccc2c1C=Nc1ccccc1Br	-	-	-	-	-	-
CCOC(=O)C1(CCc2ccccc2)CCN(Cc2ccc(C(=O)OC)cc2)CC1	-	-	-	-	-	-
CN(C)CC(=O)N1c2ccccc2Sc2ccc(Cl)cc21	99	-	-	-	-	-
Cc1noc(C)c1NC(=O)N(C)C[C@H]1OCCCC[C@@H](C)Oc2ccc(NC(=O)Nc3ccc(F)cc3)cc2C(=O)N([C@@H](C)CO)C[C@H]1C	-	-	-	-	-	-
COc1cc(NS(=O)(=O)c2c(C)[nH]c(C)c2C(=O)N2CCCCC2)cc(OC)c1OC	-	-	-	-	-	-
CN(Cc1ccccc1)C(=O)c1cccc(NC(=O)Cc2ccc([N+](=O)[O-])cc2)c1	-	-	-	-	-	-
CCCC(=O)NC(=S)Nc1ccc(S(=O)(=O)Nc2ccc(OCC)cc2)cc1	-	-	26.9	27.8	-	-

Screening results from PubChem BioAssay.
